Screening results (PubChem)
A selection: hits, their analogues and other compounds. The true share with any hit is near 3.5%.
MITF primary: blocks human microphthalmia-associated transcription factor; AlphaScreen MITF homodimerization, bead proximity signal; O75030; inhibition, % at 2.6 µM; 650,000 tested, 0.91% active; in the data active means inhibition above about 50%;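 further: 0% = vehicle wells with protein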
GPR151 ag: activators of human GPR151; activation, % at 11.2 µM; PathHunter beta-arrestin GPR151 cells, luminescence; Q8TDV0; 650,000 tested, 1% active; AID 1508602; in the data active means activation above about 4.9%;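 further: 0% = median of compound wells and 100% = cells with positive control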
Target sequence (Q8TDV0 whole entry, looked up): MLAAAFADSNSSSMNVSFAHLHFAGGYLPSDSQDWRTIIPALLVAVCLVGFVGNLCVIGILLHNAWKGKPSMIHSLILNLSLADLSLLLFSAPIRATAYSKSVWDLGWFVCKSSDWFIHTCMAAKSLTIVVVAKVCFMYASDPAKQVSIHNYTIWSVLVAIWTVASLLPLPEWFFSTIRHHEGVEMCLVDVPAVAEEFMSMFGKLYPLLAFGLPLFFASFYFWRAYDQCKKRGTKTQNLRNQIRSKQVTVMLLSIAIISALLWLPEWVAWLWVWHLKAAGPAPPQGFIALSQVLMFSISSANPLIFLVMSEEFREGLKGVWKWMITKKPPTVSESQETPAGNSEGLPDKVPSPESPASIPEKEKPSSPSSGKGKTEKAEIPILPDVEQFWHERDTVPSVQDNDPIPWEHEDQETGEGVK
TEAD-YAP inh: TEAD-YAP interaction inhibition | inhibition, % at 9.12 µM | 640,000 tested, 1.4% active | HEK-TIYL cells, TEAD-Gal4/YAP UAS-luciferase luminescence; in the data active means inhibition above about 32%;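 further: 0% = median of test compound wells and 100% = reference inhibitor wells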
FBW7 activator: activators of human E3 ligase FBW7 | AlphaScreen FBW7–phospho-cyclin E peptide binding, activator screen | normalized activity (activation), % at 26.1 µM | 650,000 tested, 0.13% active; in the data active means normalized activity above about 1.9%;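 further: purified mutant Fbw7 with reduced substrate affinity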
* marks the source's active call; other numbers are inactive results.

SMILES	MITF primary	GPR151 ag	TEAD-YAP inh	FBW7 activator
COc1cc(C(=O)Nc2ccc(-c3nc4ccccc4[nH]3)cc2)cc(OC)c1OC	8	0	32*	0
CCN1CCN(C(=O)/C(C#N)=C/c2cc(C)n(C3CCCC3)c2C)CC1	15	-2	-15	1
CCOc1cc(C(=O)Nc2ccc(-c3ccn[nH]3)cc2)cc(OCC)c1OCC	12	-1	51*	0
COc1cc(C=C2C(=O)NC(=O)NC2=O)ccc1OCc1cccc(C(=O)O)c1	5	-7	81*	0
Cc1cc(C(=O)NN=C2CCN(C)CC2)c2ccccc2n1	1	-1	51*	0
O=C1Cc2ccccc2N1C1CCN(CC(O)COc2ccccc2)CC1 (stereo not given)	1	1	36*	0
CC(C)Oc1ccc(Br)cc1C(=O)N/N=C/c1ccc2c(c1)OCO2	5	-1	40*	0
Cc1ccc2nc(NC(=O)C3=COCCO3)sc2c1	9	-11	66*	0
O=C(NCC1CCC2(CCN(Cc3ccc4ncccc4c3)CC2)O1)C1CCCO1 (stereo not given)	2	1	-3	2.1*
CCC(C)n1c(SCc2ccccc2F)nc2ccsc2c1=O (stereo not given)	7	0	-6	0
CCc1ccc(C2=CC(c3cc(OC)c(OC)c(OC)c3)n3nnnc3N2)cc1 (stereo not given)	6	1	56*	0
O=C(c1csc(-c2cc3ccccc3[nH]2)n1)N1CCc2ccccc21	1	0	40*	0
Cc1[nH]n(-c2ccccc2)c(=O)c1C(=O)c1ccc(Cl)cc1	-3	-1	61*	0
COc1cn(-c2ccc(F)cc2)nc1C(=O)Nc1ccccc1SC	6	1	32*	0
CN1C(=O)C(O)(CC(=O)c2ccc3ccccc3c2)c2ccccc21 (stereo not given)	5	0	-2	0
COc1ccc(-c2cnc3ccc(NCCc4ccccn4)nn23)cc1	-9	0	36*	0
OCCNc1nc(N2CCN(c3ccccn3)CC2)nc2c1ncn2-c1ccccc1	0	-1	42*	0
CCn1cc(/C=C/c2nc(O)c([N+](=O)[O-])c(=O)[nH]2)c2ccccc21	6	1	-5	0
O=C(COc1cccnc1[N+](=O)[O-])NCCc1ccc(Cl)cc1	11	-1	-2	0
COc1ccc(CCNc2ncnc3ccccc23)cc1OC	-1	2	63*	0
O=C(N/N=C/c1ccccc1OCc1cccc(Br)c1)c1cccnc1	2	-1	-3	0
O=S(=O)(NCC1CCCN(Cc2ccccn2)C1)c1cccc2cccnc12 (stereo not given)	3	-2	-1	0
Nc1c(Br)cc(O)c2c1C(=O)c1ccccc1C2=O	17	0	3	0
COc1ccc(OC)c(-c2nc(Nc3ccccc3F)sc2CC(=O)O)c1	3	0	-14	0
CCN(CC)C(=O)C1CCCN(c2nc(NCCN(C(C)C)C(C)C)c3ncn(-c4ccccc4)c3n2)C1 (stereo not given)	7	-1	41*	0
SMILES	MITF primary	GPR151 ag	TEAD-YAP inh	FBW7 activator
CN1CCN(c2ccc(-c3nc(NCCN4CCOCC4)c4ncn(-c5ccsc5)c4n3)cc2)CC1	-2	2	9	0
CCCNC1=C(N2CCCCC2)C(=O)c2ccccc2C1=O	23	-1	93*	1
Cc1cc(C=C2C(=O)N(C)C(=O)N(C)C2=O)c(C)n1-c1ccc(Cl)c(C(=O)O)c1	4	0	-9	-1
O=C(CCl)NC(Cc1ccccc1)c1ccccc1 (stereo not given)	11	0	58*	0
O=C(Nc1ccc2oc(-c3ccc4ccccc4c3)nc2c1)c1cccc(Cl)c1Cl	18	-1	-11	1.9*
O=C(Nc1ccc2c(c1)CN(C(=O)c1ccco1)CC2)c1ccc(F)c(F)c1	-1	1	-13	0
CN1CCN(c2ncn(-c3ccc(Nc4ncc(F)c(-c5cc(F)cc(N6CCOCC6)c5)n4)cc3)n2)CC1	0	1	77*	0
Cc1ccc(-n2nc(C)c3c(C(=O)O)cc(C)nc32)cc1	-1	-1	4	0
CCCC(C)NC(=O)c1ccc(NC(=O)C(C)C)cc1 (stereo not given)	13	0	7	1
COc1cc(Nc2nc(-c3ccccc3)nc3nc[nH]c23)cc(OC)c1OC	5	0	60*	0
Oc1ccc(CCNc2nc(NCCN3CCOCC3)nc3c2ncn3-c2ccccc2)cc1	7	-2	37*	0
C=CCSc1nc2sc3c(c2c(=O)n1CC=C)CC(C)CC3 (stereo not given)	-3	0	-7	0
COc1ccccc1OCC(=O)Nc1cccc(C(=O)O)c1	-9	-7	36*	0
Cc1ccc(S(=O)(=O)NCC(c2cccn2C)N2CCc3ccccc3C2)s1 (stereo not given)	-7	1	-1	0
CCOC(=O)c1c(NC(=O)c2cc(Cl)cc(Cl)c2)sc2c1CCC2	-1	1	4	0
Oc1c(C(Nc2nccs2)c2ccc(F)cc2)ccc2cccnc12 (stereo not given)	22	-1	43*	-2
CC(=O)Nc1ccc(NC(=O)C2CC=CCC2C(=O)O)cc1 (stereo not given)	-5	-1	1	0
c1ccc(-c2ncn(-c3ccc(Nc4nccc(-c5cncc(N6CCOCC6)c5)n4)cc3)n2)nc1	3	0	73*	-1
CN1C(=O)N(C)C2OC3OC4C(OC3OC21)N(C)C(=O)N4C (stereo not given)	8	-1	4	1
COC(=O)CCN(C(=O)c1ccc(C)cc1)c1ccccn1	14	-1	-4	0
C=CCc1cc(/C=C2/NC(=O)NC2=O)cc(OC)c1O	15	1	6	1
NC(=O)c1ccccc1Nc1cc(NC(=O)Cc2ccc(F)c(F)c2)ncc1F	-4	1	15	0
COc1cc(C(=O)NCc2ccc(C(=O)NCCc3ccccc3)cc2)cc(OC)c1OC	11	-1	-5	0
Cc1cccc(C2C3=C(CC(C)(C)CC3=O)Nc3c2c(=O)n(C)c(=O)n3C)c1 (stereo not given)	10	0	3	0
O=C(NN=C1CCCC1)c1n[nH]c2c1CCC2	5	1	64*	0
O=C(Nc1nc2ccc(-c3cn[nH]c3)cc2s1)C1CNCC1c1ccccc1 (stereo not given)	13	-1	54*	1
